Measurements: PubChem BioAssay AID1347416 (National Center for Advancing Translational Sciences (NCATS), 2020)
Among all 4,100 compounds or so, about 1,600 (39%) were called active. Another 25% or so got no clear call; they are omitted. The call rests on the fitted dose curve; in most records, active means well fitted inhibition curve with a large enough effect; inconclusive means small, poorly fitted or top-dose-only effect; inactive means no such curve, though single readings can be large or run the other way. This is one part of the list.

Assay: qHTS Validation assay for Inhibitors of Plasmodium falciparum Dd2 growth in vitro; further: nearly all actives have a fitted effect of over 70% in size
Settings: P. falciparum Dd2 in RBCs, SYBR Green growth, 72 h; series mostly up to 28.7 µM; activity change, negative = inhibition: at the top concentration
Source text: Malaria, a parasitic disease spread to humans through the bite of a Plasmodium infected Anopheles mosquito, continues to be a global health burden affecting millions of people, with an estimated 228 million cases and 405,000 deaths in 2018. Concerns about safety and limitations of current antimalarial treatments strongly emphasize the need to develop new therapeutic options. The scarce number of chemotypes and validated drug targets with efficacy against the liver stage, have hindered development of new antimalarials. To address this, a chemoprophylactic drug discovery effort was conducted through a combined phenotypic high-throughput asexual blood stage and liver stage screen, providing a robust foundation to identify liver-stage active lead chemotypes. Compounds were initially screened against Plasmodium falciparum Dd2 strain parasites using a in vitro SYBRGreen-1 based 72 hr proliferation assay to identify novel chemotypes to advance to liver stage assays. NIH/NCATS Early Translation Branch Assay Submitter (PI): Anton Simeonov Ph.D.
[…] Assay Protocol: PROTOCOL TABLE (as described by Inglese et al., 2007) SEQUENCE No. (e.g., 1, 2, 3, etc.); PARAMETER (e.g., Cells, Incubation, Reagent, etc.); VALUE; DESCRIPTION SEQUENCE, Parameter, Description 1; Reagent; 3 uL complete malaria growth medium, 1536 TC treated Black clear bottom plate 2; Controls; 23 nL positive control artesunate (300 nM final) to column 1; Neutral control DMSO to columns 2-4 3; Compound; 23 nL of compounds in dose response concentration (29 uM to 0.5 nM final) 4; Reagent; 5 uL malaria infected red blood cells (2.5% hematocrit final, 0.3% parasitemia 5; Time; 72 hours at 37C (5% O2, 5% CO2, 90% N2; 95% Rh) 6; Reagent; 2 uL lysis buffer/SYBRGreen-1, 25 sec shake immediately following dispense 7; Time; ~16 hours at 37C (5% O2, 5% CO2, 90% N2; 95% Rh) 8; Detector; EnVision (PerkinElmer) bottom read at 485/14nm excitation and 535/25 nm emission NOTES (numbers refer to sequence above): 1; Complete Malaria Growth Media: 1X RPMI-1640 w/L-glutamine, 5.5g/L Albumax II, 367 uM Hypoxanthine, 25 mM HEPES, 0.25% Sodium Bicarbonate, 35 uM Gentamicin sulfate 2; Controls were added using the Kalypsis Pintool (Wako USA) equipped with 1536 pinhead 3; Compounds were added in a 7-point, titration with a high final concentration of 29 uM by Pintool from seven inter-plate titrations of library plates and two DMSO control plates at the beginning and end (see Yasgar et al., 2008). 4; Red blood cells infected with Plasmodium falciparum Dd2 parasites were used. 6; Lysis buffer: 20 mM Tris-HCl, 10 mM EDTA, 0.16% Saponin, 1.6% Triton-X, 10X SYBR Green. REFERENCE: Inglese J, Shamu CE, Guy RK. 2007. Reporting data from high-throughput screening of small-molecule libraries. Nat Chem Biol. doi:10.1038/nchembio0807-438 Yasgar A, Shinn P, Jadhav A, Auld D, Michael S, Zheng W, Austin CP, Inglese J, Simeonov A. 2008. Compound Management for Quantitative High-Throughput Screening. J Lab Autom 13:79-89. doi:10.1016/j.jala.2007.12.004
On the % scale 0 is the no-effect control and ±100 the full control effect; potency means the concentration at half of the fitted maximal effect.

Structure (SMILES)	Potency	activity change, negative = inhibition
COc1cc(-c2ccnc3nc(Cc4ccc(F)cc4)nn23)cc(OC)c1OC		-11.8% (inactive)
CCN(CC)CCn1c(=N)n(CC(=O)c2ccc(Br)s2)c2ccccc21	5.31 µM (active)	
Cc1ccc(CN2CCc3oc(C)c(C(=O)N(C)CC(=O)N4CCCC4)c3C2)cc1		-21.8% (inactive)
O=C(Nc1ccc(Cl)cc1)c1nc2c(o1)CCN(Cc1ccc(F)cc1F)CC2		-4.48% [at 43.1 µM] (inactive)
O=C(N[C@H](c1ccccn1)C1CC(O)C1)c1cc(=O)n(-c2ccccc2)[nH]1 (stereo not given in full)	9.44 µM (active)	
O=C(CCC1CCN(S(=O)(=O)c2ccccc2)CC1)NCc1ccc(F)cc1		-28.6% (inactive)
COc1ccccc1-n1c(SCC(=O)NC(C)(C)C)nc(O)cc1=O		12.2% (inactive)
CCCCN(CC)CCNC(=O)c1cc2c(-c3ccc(Cl)cc3)nn(C)c2s1	0.668 µM (active)	
CCCn1c(=N)c(C(=O)NC2CCCCC2)cc2c(=O)n3cc(C)ccc3nc21		-8.41% (inactive)
COc1ccccc1C(=O)NCc1nnc2c(-c3nc(C4CC4)no3)cccn12		-6.9% (inactive)
CCOC(=O)c1sc(NC(=O)C(C)Sc2nc(-c3ccccc3)cc(C(F)(F)F)n2)c(C(=O)OC)c1C (stereo not given)	2.37 µM (active)	
Cc1cnc(C(=O)N[C@@H]2CCC[C@@H]2C(=O)N2CCC(Cc3ccccc3)CC2)cn1		-11.4% (inactive)
CN1CCN(C(=O)C2(N(C)CCc3ccccc3)Cc3ccccc3C2)CC1	2.66 µM (active)	
CNC(=O)[C@@H]1CN(C(=O)c2cc(OC)cc(OC)c2)C[C@H]1COC		15.4% (inactive)
Cc1cc(Nc2sc(C(=O)c3ccc(F)cc3)c(N)c2C(=O)Nc2ccc(F)cc2)ccc1Cl	0.75 µM (active)	
O[C@@H]1CC(CNCc2cccc(Cl)c2)(COc2ccccc2)C[C@@H]1O (stereo not given in full)	3.85 µM (active)	
Nc1nonc1-n1nnc(C(=O)N/N=C/c2cccs2)c1-c1ccc2c(c1)OCO2	1.68 µM (active)	
Cc1ccc(C)c(NC(=O)CN(C)C(=O)c2cc3ccccc3o2)c1	13.3 µM (active)	
COc1ccc(CNCc2cc3c(C(C)(C)C)nn(-c4ccccc4)c3[nH]c2=O)cc1	0.842 µM (active)	
CC(=O)Nc1ccc(CN2CC(Oc3ccc(F)c(C)c3)C2)cc1		-23.8% [at 43.1 µM] (inactive)
Cc1cc(C)c2nc(N3CCC(C(=O)N4CCCC4)CC3)sc2c1		15.7% (inactive)
CCC(=NC(CC)CO)C1=C(O)CC(C)(C)CC1=O (stereo not given)		66.5% (inactive)
NCCc1cccc(CN2CCCC(COc3ccccc3F)C2)c1 (stereo not given)	2.66 µM (active)	

Structure (SMILES)	Potency	activity change, negative = inhibition
Cc1ccc(C)c(OC(=O)CSc2nnc(-c3cccs3)o2)c1		13% (inactive)
COc1ccc(-n2ccnc2SCC(=O)NO)cc1		0.591% (inactive)
COc1ccc(CCNC(=O)CCc2cn(Cc3ccc(F)cc3)c3ccccc23)cc1OC		-6.47% (inactive)
CCN1CCN(C(=O)c2ccc3c(Cl)c4c(nc3c2)CCCC4)CC1		-2.92% (inactive)
Cc1cc(Cl)ccc1NC(=O)N1C[C@H](c2nc(-c3cccnc3)no2)[C@@H](C)C1		-5.05% (inactive)
COc1cc(-c2nc(-c3ccccc3)c(-c3ccc(Br)cc3)[nH]2)cc(OC)c1O	2.11 µM (active)	
Cc1ccccc1NC(=O)Nc1ccc2nc(N3CCN(C)CC3)cc(C)c2c1	1.5 µM (active)	
CC1CCN(Cc2c(O)ccc3c(=O)c(Oc4ccccc4Cl)c(C(F)(F)F)oc23)CC1	1.33 µM (active)	
COc1cc(NS(=O)(=O)c2cnc(N)nc2)cc(OC)c1		0% (inactive)
COc1cc(NC(=O)c2nnn(Cc3ccc(F)cc3)c2N)cc(OC)c1		-13.8% (inactive)
CCc1nnc(NC(=O)c2cc(Cl)ccn2)s1		197% (inactive)
COc1ccc(S(=O)(=O)N(C)C)cc1NC(C)C(=O)Nc1cccc(C#N)c1 (stereo not given)	6.68 µM (active)	
Cc1cccc(NC2=C(NC(=O)c3ccccc3)C(=O)c3ccccc3C2=O)c1	0.944 µM (active)	
CC(C)(C)c1ccc(-c2noc(-c3ncn4c3COC(c3ccc(F)cc3)C4)n2)cc1 (stereo not given)	15 µM (active)	
Nc1ccc2nc(-c3cccnc3)[nH]c2c1		-37.2% (inactive)
Cc1ccc(Nc2cc(C)nn2-c2nc(C)cc(C)n2)cc1	6.68 µM (active)	
CCN(CC)CCNC(=O)c1c(O)c2cccc3c2n(c1=O)CCC3	10.6 µM (active)	
Cc1onc(-c2ccc(Cl)cc2)c1-c1ccnn1S(=O)(=O)c1ccc(Cl)cc1	1.88 µM (active)	
CC(C)(C)N1C(=O)c2ccc(C(=O)Nc3ccc(-c4nc5ccccc5[nH]4)cc3)cc2C1=O	6.68 µM (active)	
Oc1ccccc1Nc1nc(-c2ccccc2O)nc2ccccc12	0.944 µM (active)	
COc1ccccc1NC(=O)CSc1nc2c(oc3ccccc32)c(=O)n1-c1ccc(C)cc1	15 µM (active)	
CCOC(=O)c1c(CN2CCN(c3ccccc3)CC2)oc2cc(Br)c(O)cc12	1.88 µM (active)	
